ATG4B inh: ATG4B (human) cysteine protease inhibition; AID 504462; inhibition, % at 8.33 µM; Q9Y4P1; ATG4B cleavage of LC3-PLA2, NBD-HPC fluorescence, 1 h; 0.51% of 340,000 active; in the data active = inhibition above about 40%
Target sequence (Q9Y4P1 whole entry, looked up): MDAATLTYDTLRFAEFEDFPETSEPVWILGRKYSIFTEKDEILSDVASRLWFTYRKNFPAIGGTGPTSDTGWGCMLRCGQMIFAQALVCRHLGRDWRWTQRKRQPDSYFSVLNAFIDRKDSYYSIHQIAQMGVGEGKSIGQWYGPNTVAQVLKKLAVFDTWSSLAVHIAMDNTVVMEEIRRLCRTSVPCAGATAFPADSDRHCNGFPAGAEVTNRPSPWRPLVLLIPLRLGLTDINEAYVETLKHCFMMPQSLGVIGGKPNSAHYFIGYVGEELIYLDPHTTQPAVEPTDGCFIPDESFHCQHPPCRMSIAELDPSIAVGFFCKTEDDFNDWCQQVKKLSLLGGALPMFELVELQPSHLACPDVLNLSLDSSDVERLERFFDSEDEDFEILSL
FAS TE block: blocks the thioesterase domain of human fatty acid synthase; P49327; recombinant FAS-TE, OMFH fluorogenic substrate, fluorescence endpoint; inhibition, % at 15 µM; 0.67% of 360,000 active; AID 602261;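 active = compounds whose normalised, plate-corrected inhibition of enzyme fluorescence in the single-dose primary screen is 50% or more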
Calb FLC: affects C. albicans growth with fluconazole; C. albicans CaCi-2 (fluconazole-resistant clinical isolate) + fluconazole, Alamar Blue growth, 48 h; growth inhibition, % (no concentration beside the values); 0.57% of 300,000 active; AID 1979;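 active = growth inhibition above about 58% in most replicates, limit read from the data, passing the limit was not always enough; inconclusive = exactly half the replicates above a set limit; inactive = most replicates below a set limit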;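 also: all wells also contain fluconazole at 8 µg/ml as a sub-toxic cotreatment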
NadD block: NadD (S. aureus) enzyme inhibition; purified NadD enzyme, colorimetric absorbance read-out; inhibition, % at 20 µM; 0.78% of 360,000 active; AID 602399; in the data active = inhibition above about 26%
SUMO Mot1 rescue: SUMOylation pathway inhibition by Mot1-301 growth rescue; S. cerevisiae Mot1-301 growth rescue, ATP luminescence, 38.5C; percent above DMSO median, 100 means doubled; growth rescue, % at 18.8 µM; 1% of 320,000 active;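 active = every valid replicate shows activation above 250% relative to neutral control wells; inactive = the rest, any valid replicate at or below 250%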
NadD inh conf: NadD (S. aureus) inhibition, single concentration confirmation | shares compounds with NadD block | purified S. aureus NadD, colorimetric enzyme assay | inhibition, % at 20 µM | 13% of 2,000 active; in the data active = inhibition mostly above about 42%, no sharp cut-off; inactive = mostly below about 42%
Numbers stand for hits; n = inactive; u = inconclusive; x = no result given. Hits are enriched below; roughly 3.1% of the tested compounds scored in any of these assays.

SMILES	ATG4B inh	FAS TE block	Calb FLC	NadD block	SUMO Mot1 rescue	NadD inh conf
Cc1ccc(Nc2nnc(SC/C(O)=C(\C#N)c3nc4ccccc4[nH]3)s2)c(C)c1	n	n	n	55.7	n	60.5
COc1cc(C#Cc2c(-c3cncn3C)n(C)c3ccc(-c4ccc(OC)nc4)cc23)cc(OC)c1	n	n	x	35.7	n	n
O=C(NC(=O)c1cc([N+](=O)[O-])ccc1Cl)C1=C(N2CCCC2)COC1=O	n	n	x	n	n	x
Cc1ccc(C(=O)OCC(=O)Nc2sc3c(c2C#N)CCCCC3)cc1NC(=O)c1ccco1	n	n	n	35.9	n	n
CC1(C)C(=O)Nc2ccccc2N1C(=O)COC(=O)Cc1ccccc1F	n	n	x	n	n	x
COc1ccc(C2C=C(C34CC5CC(CC(C5)C3)C4)NC(=S)N2)cc1OC (stereo not given)	n	n	n	28.9	n	n
CCOc1cc(/C=N\Nc2ccc([N+](=O)[O-])cc2)ccc1OCC(=O)Nc1ccc(C)c(C)c1	n	n	n	43.6	n	n
CC(C)C[C@H]1CN([C@@H](Cc2ccccc2)CN2CCC[C@H]2CN2C(=O)C(=O)NC[C@@H]2Cc2ccc(O)cc2)C(=O)C(=O)N1CC1CCCCC1	x	n	x	31.0	x	n
O=C1Nc2ccccc2N=C(c2ccc3c(c2)OCO3)C1N(C(=O)c1ccc2ccccc2c1)C1CC1 (stereo not given)	x	n	x	34.8	x	n
COc1ccc(-c2nc3c(c(SCC(=O)Nc4cccc(O)c4)n2)Cc2c(CO)cnc(C)c2O3)cc1	n	n	n	49.6	n	n
O=S(=O)(c1ccc2c(c1)C(=NO)c1cc(S(=O)(=O)N3CCCCC3)ccc1-2)N1CCCCC1	n	n	n	33.9	n	n
Cc1ccc(C2CC(c3cccs3)=NN2C(=O)CSc2nc(=O)n3ccc(C)cc3n2)cc1 (stereo not given)	x	n	n	38.0	n	51.0
N#Cc1cccnc1N1CCN(C(=O)c2cccc3c2C(=O)c2ccc(Cl)cc2S3(=O)=O)CC1	n	n	x	n	n	x
CC(O)(c1ccc(Cl)cc1)C(c1ccccc1)c1ccccn1 (stereo not given)	n	n	x	n	x	x
Cc1ccc(-c2cc(-c3ccccc3)c(C#N)c(N)n2)o1	n	n	n	40.8	n	n
O=C(N/N=C/c1c(O)n(Cc2ccccc2)c(=O)c2ccccc12)c1cccnc1	n	n	n	n	n	x
COc1ccc2[nH]cc(CCNC(=O)Cn3cc(C)c(=O)[nH]c3=O)c2c1	n	n	x	n	x	x
CCc1nnc(NC(=O)CN2CCCC(C)C2)s1 (stereo not given)	n	n	n	n	n	x
O=C1NC[C@@H](CCCCN2C[C@H](Cc3ccc(O)cc3)N(CCC3CCCCC3)C(=O)C2=O)N(CC2CCCCC2)C1=O	x	n	x	44.4	x	47.4
Cc1cc(C)c2cc(CN(Cc3ccc4c(c3)OCO4)Cc3nnnn3Cc3ccco3)c(=O)[nH]c2c1	n	n	n	37.0	n	n
COc1cc(C)c(CN2CCN(CC(=O)Nc3ccccc3C(=O)NC3CC3)CC2)cc1OC	n	n	x	n	n	x
Cc1ccc(S(=O)(=O)NCCN=Cc2ccc(N(C)C)cc2)cc1	n	n	n	n	n	x
CN(C(=O)COC(=O)c1cncc(Br)c1)C1CCCCC1	n	n	x	n	n	x
CC1Cc2ccccc2N1CC(=O)NC(=O)NCc1ccco1 (stereo not given)	n	n	n	32.4	n	n
CC(C)[C@H](NC(=O)[C@@H]1Cc2c([nH]c3ccccc23)C2c3ccccc3C(=O)N21)C(=O)N1CCC[C@@H]1C(=O)O (stereo not given in full)	n	n	n	n	n	x
SMILES	ATG4B inh	FAS TE block	Calb FLC	NadD block	SUMO Mot1 rescue	NadD inh conf
CC(C)(C)c1ccc(-c2cc(C(=O)NNC(=O)Nc3ccccc3)c3ccccc3n2)cc1	n	n	n	37.2	n	n
Cc1ccc(NC(=O)CC2Nc3ccccc3NC2=O)cc1Cl (stereo not given)	n	n	x	31.4	x	n
CC1=Nc2nc(N3CCCCC3)c(C#N)c3c4c(nc(c23)N1)N(c1ccc(C(C)C)cc1)C(=O)C4	n	n	n	62.6	n	n
O=C(CC1N=C2c3ccccc3N=C(SCc3ccc(Cl)cc3)N2C1=O)NCc1ccco1 (stereo not given)	n	n	x	49.1	n	59.5
COc1ccc(NS(=O)(=O)c2cc(N=Nc3c(O)[nH]c(=O)[nH]c3=O)ccc2OC)cc1Br	x	n	x	n	x	x
Cc1cc2oc(C(=O)Nc3ccc(S(=O)(=O)Nc4nccs4)cc3)cc(=O)c2cc1Cl	n	n	n	64.5	n	n
O=C(Cn1cnc([N+](=O)[O-])n1)NCc1ccccc1	n	n	n	n	n	x
O=C1OC(c2ccc3ccccc3c2O)(c2ccc3ccccc3c2O)c2ccccc21	n	n	x	41.1	x	81.8
O=[N+]([O-])c1cccc(S(=O)(=O)[N-]c2nc3ccccc3nc2-n2cc[n+](Cc3ccccc3)c2)c1	n	n	n	n	n	x
S=c1[nH]nc(-c2cccc(Cl)c2)n1/N=C/c1ccc(-c2ccccc2Br)o1	n	n	n	n	n	x
CCN(CC)C(=O)C1=C(C)N(Cc2ccc(C(C)(C)C)cc2)C(=O)C(CC(=O)NCCCCc2ccccc2)C1 (stereo not given)	x	n	x	n	x	x
CC(C)(C)OC(=O)NCc1ccc(NC(=O)c2nc[nH]c2C(=O)NCCN(CCNC(=O)c2[nH]cnc2C(=O)Nc2ccc(CNC(=O)OC(C)(C)C)cc2)CCNC(=O)c2[nH]cnc2C(=O)Nc2ccc(CNC(=O)OC(C)(C)C)cc2)cc1	n	n	x	42.7	n	n
Cc1ccc(NC(=O)C(C)OC(=O)c2cc(=O)[nH]c3ccccc23)cc1S(=O)(=O)N1CCOCC1 (stereo not given)	n	n	x	34.9	x	n
O=[N+]([O-])c1ccc(N/N=C/c2sc(N3CCOCC3)nc2-c2ccccc2)c(S(=O)(=O)Nc2ccc(Cl)cc2)c1	n	n	n	57.5	x	n
NC(=O)c1c(NC(=O)c2ccc([N+](=O)[O-])o2)sc2c1CCCC2	n	n	n	n	n	x
CC(C)NC(=O)C1(C)CCCN1Cc1csc2ccccc12 (stereo not given)	x	n	x	n	x	x
CCOc1ccccc1NC(=O)C(c1ccccc1)N1CCN(C(=O)c2ccco2)CC1 (stereo not given)	n	n	x	n	n	x
CCCOc1ccc(C(=O)NNC(=S)NC(=O)c2cc(-c3ccc(Cl)cc3)nc3ccccc23)cc1	n	n	n	78.8	n	n
CC(NC(=O)c1c(N)[nH]c(C(=O)c2ccccc2)c1-c1ccccc1Br)c1cccc2ccccc12 (stereo not given)	x	n	x	35.5	x	n
O=[N+]([O-])c1ccccc1/C=C/C=N/n1c(-c2cc(-c3ccccc3)n[nH]2)n[nH]c1=S	n	n	n	41.8	n	n
C[C@H](CO)N1C[C@H](C)[C@@H](CN(C)C(=O)Nc2ccc3c(c2)OCO3)Oc2c(NC(=O)C3CCCCC3)cccc2C1=O	n	n	x	n	n	x
O=C(NC(=S)N1CCN(c2nc(-c3ccccc3)cs2)CC1)c1cncc(Br)c1	n	n	n	35.0	n	n
COc1cc(/C=N\Nc2ccc([N+](=O)[O-])cc2)ccc1OCC(=O)Nc1ccc(C)c(C)c1	n	n	n	n	x	x
CCOc1ccc(NC(=O)c2cccc(-n3cccc3)c2)cc1S(=O)(=O)N1CCOCC1	x	n	x	32.2	n	n
Cc1ccc(S(=O)(=O)N2CCCCC2CCNC(=O)C(=O)NCc2ccccc2)cc1 (stereo not given)	n	n	n	n	n	x

Bioassay records as filed in PubChem.
